# Test results as given in the supplement of paper PMC9135407.
# Structures can show the parent of a compound that is named as a salt. Values without a mark were called inactive.
# System: primary human hepatic stellate cells (donor 1)
# Experiment: COL1A1 mRNA fold change vs DMSO (normalised to PSMB2); higher = more COL1A1 expression, active = hit call of the paper
# Conditions: 48 h
# Procedure: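 Secondary qRT-PCR screen in primary human HSCs (donor 1), 384-well plates, with compounds dispensed in quadruplicate and incubated for 48 h. Cells-to-CT lysates were used for multiplexed TaqMan qPCR of ACTA2 or COL1A1 with PSMB2 as reference. Fold changes versus DMSO come from a linear model (Ct_gene ~ Ct_PSMB2 + plate + chemical). A hit is defined as COL1A1 and ACTA2 FC <0.5 (FDR <0.05) with PSMB2 between 0.2 and 2.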
row,Compound,COL1A1 mRNA fold change
1,CCNC(=O)c1noc(-c2cc(C(C)C)c(O)cc2O)c1-c1ccc(CN2CCOCC2)cc1 (11.1 µM),1.09
2,c1cc(OCCN2CCCCC2)cc(-c2n[nH]c3ccc(-c4nnc[nH]4)cc23)c1 (33.3333 µM),0.105 (active)
3,CC#CCOC(=O)c1c(C)nc2sc3c(c2c1N)CCC(O)C3 (stereo not given) (33.3333 µM),2.5
4,CCCCCCCCc1ccc(CCC(N)(CO)CO)cc1 [Fingolimod (FTY720) HCl] (11.1 µM),0.392
5,Cn1cc(C2=C(c3ccc(Cl)cc3Cl)C(=O)NC2=O)c2ccccc21 (33.3333 µM),2.59
6,Cc1cnc(-c2cnc(NCCNc3ccc(C#N)cn3)nc2-c2ccc(Cl)cc2Cl)[nH]1 (33.3333 µM),1.04
7,O=C(Nc1ncc(SCCN2CCCC2)s1)[C@]1(c2ccc(S(=O)(=O)C3CC3)cc2)C[C@H]1C1CCCCC1 (11.1 µM),0.0203 (active)
8,CN1CCN2c3ccccc3Cc3ccccc3C2C1 (stereo not given) [Mianserin hcl] (25.2333 µM),0.529
9,CCN(CC)CCCCNc1ncc2cc(-c3c(Cl)cccc3Cl)c(NC(=O)NC(C)(C)C)nc2n1 (33.3333 µM),0.425 (active)
10,Cc1nc2ccc(-n3ncc(C(=O)c4cc5ccccc5[nH]4)c3N)cc2[nH]1 (33.3333 µM),0.562
11,O=C(O[C@H]1CN2CCC1CC2)N1CCc2ccccc2[C@@H]1c1ccccc1 [Solifenacin succinate] (33.3333 µM),0.375 (active)
12,Cc1cccc(Nc2nc(-c3ccncc3)cs2)c1 (11.1 µM),0.552
13,CS(=O)(=O)CCNCc1ccc(-c2ccc3ncnc(Nc4ccc(OCc5cccc(F)c5)c(Cl)c4)c3c2)o1 (6.66667 µM),1.41
14,CNCc1ccc(-c2cc(-c3nc(-c4ccc(S(=O)(=O)C(C)C)cc4)cnc3N)on2)cc1 (11.1 µM),0.0438
15,Cc1nc(Nc2ncc(C(=O)Nc3c(C)cccc3Cl)s2)cc(N2CCN(CCO)CC2)n1 (33.3333 µM),0.446 (active)
16,C[C@H]1O[C@@H](O[C@H]2[C@@H](O)C[C@H](O[C@H]3[C@@H](O)C[C@H](O[C@H]4CC[C@@]5(C)[C@H](CC[C@@H]6[C@@H]5C[C@@H](O)[C@]5(C)[C@@H](C7=CC(=O)OC7)CC[C@]65O)C4)O[C@@H]3C)O[C@@H]2C)C[C@H](O)[C@@H]1O [Digoxin] (33.3333 µM),0.0679 (active)
17,CCc1cc2c(cc1CC)CC(NC[C@H](O)c1ccc(O)c3[nH]c(=O)ccc13)C2 [Indacaterol Maleate] (33.3333 µM),0.0797 (active)
18,CSc1ccc2c(c1)C(N1CCN(C)CC1)Cc1ccccc1S2 (stereo not given) [Methiothepin maleate] (33.3333 µM),0.00214
19,Cc1ccc(S(=O)(=O)/C=C/C#N)cc1 (33.3333 µM),0.394
20,O=C1NCN(c2ccccc2)C12CCN(CCCC(c1ccc(F)cc1)c1ccc(F)cc1)CC2 [Fluspirilene] (14.0333 µM),0.695

row,Compound,COL1A1 mRNA fold change
1,O=C(c1ccc(/C=C/c2n[nH]c3ccccc23)cc1)N1CCNCC1 (33.3333 µM),0.0707
2,N=C(N)SCCc1ccc(OCc2ccc([N+](=O)[O-])cc2)cc1 [KB-R7943 mesylate] (33.3333 µM),0.168 (active)
3,C[C@]12CC[C@H](O)CC1=CC[C@@H]1[C@@H]2CC[C@]2(C)C(n3cnc4ccccc43)=CC[C@@H]12 [Galeterone] (33.3333 µM),0.0557
4,CC(C)c1ccc(C(=O)c2cccs2)c(SCCCCCCCCN(C)C)n1 (33.3333 µM),0.429
5,"NC(N)=NC(=O)c1nc(Cl)c(N2CCCCCC2)nc1N [5-(N,N-hexamethylene)amiloride] (33.3333 µM)",0.0273 (active)
6,CCC/C=C\C=C/C(=O)N[C@@H](CC(N)=O)C(=O)NC(CC(N)=O)C(=O)N[C@@H](C(=O)N[C@H](CCCN)C(=O)N[C@@H](C(=O)N[C@@H](C(=O)N[C@@H](C(=O)N[C@H](C(=O)N[C@@H](Cc1ccccc1)C(=O)N[C@H](CCCN)C(=O)NC(C(=O)N[C@H](C(=O)NC(C(=O)NCC(=O)N[C@@H](CC(C)C)C(=O)N[C@H](C)C(=O)NC(C(=O)O)C1CCC(O)C(Cl)C1)C1CCC(O)CC1)[C@H](C)O)C1CCC(O)CC1)[C@H](C)O)C1CCC(O)CC1)C1CCC(O)CC1)[C@H](C)O)C1CCC(O)CC1 (stereo not given in full) (33.3333 µM),1.59
7,OCCN1CCN(CCCN2c3ccccc3Sc3ccc(C(F)(F)F)cc32)CC1 (33.3333 µM),0.0645
8,O=C(Nc1cc(C(F)(F)F)cc(C(F)(F)F)c1)c1cc(Cl)ccc1O (33.3333 µM),0.203 (active)
9,CC(/C=C/C(=O)NO)=C\[C@@H](C)C(=O)c1ccc(N(C)C)cc1 [Trichostatin A] (3.33333 µM),0.405 (active)
10,C[C@@H]1CN(CCCn2c3ccccc3c3ccccc32)C[C@H](C)N1 [Rimcazole dihydrochloride] (33.3333 µM),0.14
11,COC(=O)C[C@](O)(CCCC(C)(C)O)C(=O)O[C@@H]1C(OC)=C[C@]23CCCN2CCc2cc4c(cc2[C@H]13)OCO4 [Homoharringtonine] (33.3333 µM),0.0354 (active)
12,COC(=O)N[C@H](C(=O)N1CCC[C@H]1c1ncc(-c2ccc(-c3ccc(-c4cnc([C@@H]5CCCN5C(=O)[C@@H](NC(=O)OC)C(C)C)[nH]4)cc3)cc2)[nH]1)C(C)C (33.3333 µM),0.0176
13,c1ccc2c(NCCCCCCCNc3c4c(nc5ccccc35)CCCC4)c3c(nc2c1)CCCC3 [bis(7)-Tacrine] (3.33333 µM),0.0304 (active)
14,Cc1ccc(NC(=O)C(C)C)cc1C1CCN(Cc2ccc(Oc3ccc(F)c(F)c3)cc2)CC1 (33.3333 µM),0.0966
15,C#C[C@]1(O)CC[C@H]2[C@@H]3CCC4=Cc5oncc5C[C@]4(C)[C@H]3CC[C@@]21C [Danazol] (33.3333 µM),0.0336 (active)
16,[O-][S+](c1ccccc1)c1ccc2nnnn2n1 (stereo not given) (33.3333 µM),0.0868
17,CCOC(=O)C1=C(COCCN)NC(C)=C(C(=O)OC)C1c1ccccc1Cl (stereo not given) (33.3333 µM),0.437 (active)
18,CCCCc1oc2ccccc2c1C(=O)c1cc(I)c(OCCN(CC)CC)c(I)c1 (33.3333 µM),0.057 (active)
19,CN(C)CCCCC(=O)Nc1ccc(NC(=S)NC(=O)c2ccc(C(C)(C)C)cc2)cc1 [Tenovin-6] (33.3333 µM),0.00938
20,CCN1CCC(n2cc(CNc3cc(Cl)c4ncc(C#N)c(Nc5ccc(F)c(Cl)c5)c4c3)nn2)CC1 (33.3333 µM),0.124
